In the supplement of paper PMC12494721:
Structures can show the parent of a compound that is named as a salt. Unmarked numbers belong to inactive results.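 How the source made its calls: for the amine columns active = adjusted P below 0.05 in both replicates with a change the same way and a mean fold change under 0.8 or over 1.25; inactive = the rest.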

Tested on: Escherichia coli IAI1
Assay: fold change of Cadaverine concentration vs plate DMSO controls (fold change (ratio)); higher = more amine produced, active = hit call of the paper (significant change in both replicates, either direction)
Conditions: 20 µM; incubation time: 27 h, anaerobic, 37 °C
How it was run: (§1)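 Extracts of whole anaerobic mGAM cultures were analysed for amines by LC–triple-quadrupole MS with dynamic MRM and external calibration curves, with drift corrected within batch. Four gut strains were grown at 37 °C for 27 h in 80 µL wells with compounds at 20 µM final, sweeteners at 50 µM final. Each value expresses fold change over plate DMSO controls. The average of 2 biological replicates is shown.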

| SMILES | fold change of Cadaverine concentration |
| --- | --- |
| CS(=O)(=O)NC(=O)c1cc(Oc2ccc(C(F)(F)F)cc2Cl)ccc1[N+](=O)[O-] | 1.01 |
| C#C[C@]1(O)C=C[C@H]2[C@@H]3CCC4=CC(=O)CC[C@@H]4[C@H]3CC[C@@]21CC [Gestodene] | 0.995 |
| ClC1C(Cl)C(Cl)C(Cl)C(Cl)C1Cl (centres undefined) | 1.02 |
| CCOC(=O)OC1=C(c2cc(C)ccc2C)C(=O)N[C@]12CC[C@@H](OC)CC2 | 0.963 |
| N#Cc1cc(Br)c(O)c(Br)c1 | 1.29 (active) |
| O=C(CCCN1CCC2(CC1)C(=O)NCN2c1ccccc1)c1ccc(F)cc1 [Spiperone] | 1.01 |
| CNC(=O)Oc1cccc(/N=C/N(C)C)c1 | 1.02 |
| CN(C)C(CSS(=O)(=O)O)CSS(=O)(=O)O | 1.02 |
| CN1[C@@H]2C[C@@H](OC(=O)[C@H](CO)c3ccccc3)C[C@H]1[C@@H]1O[C@@H]12 [Scopolamine hydrochloride] | 0.948 |
| COP(=S)(OC)Oc1nc(Cl)c(Cl)cc1Cl | 0.99 |
| C#CCN(C)[C@H](C)Cc1ccccc1 [Selegiline hydrochloride] | 1.03 |
| C[N+]1(C)CCCC(OC(=O)C(O)(c2ccccc2)c2ccccc2)C1 (centres undefined) [Mepenzolate bromide] | 1.03 |
| CCNc1nc(Cl)nc(NC(C)C)n1 | 0.849 |
| CCc1cc(C)cc(CC)c1-c1c(OC(=O)C(C)(C)C)n2n(c1=O)CCOCC2 | 1.05 |
| COP(=O)(NC(C)=O)SC (centres undefined) | 1.02 |
| CC[C@H]1CCC[C@H](O[C@H]2CC[C@H](N(C)C)[C@@H](C)O2)[C@@H](C)C(=O)C2=C[C@@H]3[C@@H](C=C(C)[C@@H]4C[C@@H](O[C@@H]5O[C@@H](C)[C@H](OC)[C@@H](OC)[C@H]5OC)C[C@@H]34)[C@@H]2CC(=O)O1.CC[C@H]1CCC[C@H](O[C@H]2CC[C@H](N(C)C)[C@@H](C)O2)[C@@H](C)C(=O)C2=C[C@H]3[C@@H]4C[C@H](O[C@@H]5O[C@@H](C)[C@H](OC)[C@@H](OC)[C@H]5OC)C[C@H]4C=C[C@H]3C2CC(=O)O1 | 1.01 |
| C[C@@H]1C[C@@H]([C@H](O)CC2CC(=O)NC(=O)C2)C(=O)[C@@H](C)C1 [Cycloheximide] | 1.01 |
| c1ccc2c(c1)cc1ccc3cccc4ccc2c1c34 [Benzo[a]pyrene] | 1 |
| N#Cc1sc2c(=O)c3ccccc3c(=O)c=2sc1C#N | 1.02 |

| SMILES | fold change of Cadaverine concentration |
| --- | --- |
| Cc1cccc2sc3nncn3c12 | 1.03 |
| CCC1(C)CC(=O)NC(=O)C1 [Bemegride] | 0.986 |
| CCOP(=S)(OCC)Oc1cc(C)nc(C(C)C)n1 | 1.01 |
| CN1CCN(C(=O)OC2c3nccnc3C(=O)N2c2ccc(Cl)cn2)CC1 (centres undefined) [Zopiclone] | 0.979 |
| CO[C@]12C[C@@H](COC(=O)c3cncc(Br)c3)CN(C)[C@@H]1Cc1cn(C)c3cccc2c13 [Nicergoline] | 0.908 |
| CCOP(=S)(OCC)Oc1nc(Cl)c(Cl)cc1Cl | 1.03 |
| C[N+](C)(C)CCCCCCCCCC[N+](C)(C)C [Decamethonium bromide] | 0.877 |
| C[C@]12COC(=O)C[C@@H]1CC[C@@H]1[C@@H]2CC[C@@]2(C)[C@H]1CC[C@]2(C)O [Oxandrolone] | 1.02 |
| OC(Cc1ccccc1Cl)(Cn1nc[nH]c1=S)C1(Cl)CC1 (centres undefined) | 0.946 |
| NCC1(CC(=O)O)CCCCC1 [Gabapentin] | 1.02 |
| CC(C)C[C@H]1C(=O)N2CCC[C@H]2[C@]2(O)O[C@](NC(=O)[C@@H]3C=C4c5cccc6[nH]c(Br)c(c56)C[C@H]4N(C)C3)(C(C)C)C(=O)N12 [Bromocryptine mesylate] | 1.04 |
| NCC(O)c1ccc(O)cc1 (centres undefined) [Octopamine hydrochloride] | 1.01 |
| NCC(CC(=O)O)c1ccc(Cl)cc1 (centres undefined) [Baclofen] | 1 |
| CC1(C)C(C=C(Cl)Cl)C1C(=O)OC(C#N)c1cccc(Oc2ccccc2)c1 (mixture of isomers) | 0.994 |
| C#CCN1C(=O)COc2cc(F)c(N3C(=O)C4=C(CCCC4)C3=O)cc21 | 1.04 |
| CN1COCN(Cc2cnc(Cl)s2)/C1=N\[N+](=O)[O-] | 1.03 |
| CCNC1(c2cccs2)CCCCC1=O (centres undefined) [Tiletamine hydrochloride] | 0.995 |
| Cc1cc(C(C#N)c2ccc(Cl)cc2)c(Cl)cc1NC(=O)c1cc(I)cc(I)c1O (centres undefined) | 1.29 (active) |

Tested on: Klebsiella aerogenes DSM 30053
Assay: as above
Conditions: 20 µM; incubation time: 27 h, anaerobic, 37 °C
How it was run: as §1

| SMILES | fold change of Cadaverine concentration |
| --- | --- |
| CS(=O)(=O)NC(=O)c1cc(Oc2ccc(C(F)(F)F)cc2Cl)ccc1[N+](=O)[O-] | 1.02 |
| C#C[C@]1(O)C=C[C@H]2[C@@H]3CCC4=CC(=O)CC[C@@H]4[C@H]3CC[C@@]21CC [Gestodene] | 0.988 |
| ClC1C(Cl)C(Cl)C(Cl)C(Cl)C1Cl (centres undefined) | 0.994 |
| CCOC(=O)OC1=C(c2cc(C)ccc2C)C(=O)N[C@]12CC[C@@H](OC)CC2 | 1 |
| N#Cc1cc(Br)c(O)c(Br)c1 | 0.978 |
| O=C(CCCN1CCC2(CC1)C(=O)NCN2c1ccccc1)c1ccc(F)cc1 [Spiperone] | 0.998 |
| CNC(=O)Oc1cccc(/N=C/N(C)C)c1 | 1 |
| CN(C)C(CSS(=O)(=O)O)CSS(=O)(=O)O | 0.988 |
| CN1[C@@H]2C[C@@H](OC(=O)[C@H](CO)c3ccccc3)C[C@H]1[C@@H]1O[C@@H]12 [Scopolamine hydrochloride] | 1.02 |
| COP(=S)(OC)Oc1nc(Cl)c(Cl)cc1Cl | 0.991 |
| C#CCN(C)[C@H](C)Cc1ccccc1 [Selegiline hydrochloride] | 1.01 |
| C[N+]1(C)CCCC(OC(=O)C(O)(c2ccccc2)c2ccccc2)C1 (centres undefined) [Mepenzolate bromide] | 1.01 |
| CCNc1nc(Cl)nc(NC(C)C)n1 | 1 |
| CCc1cc(C)cc(CC)c1-c1c(OC(=O)C(C)(C)C)n2n(c1=O)CCOCC2 | 0.994 |
| COP(=O)(NC(C)=O)SC (centres undefined) | 0.997 |
| CC[C@H]1CCC[C@H](O[C@H]2CC[C@H](N(C)C)[C@@H](C)O2)[C@@H](C)C(=O)C2=C[C@@H]3[C@@H](C=C(C)[C@@H]4C[C@@H](O[C@@H]5O[C@@H](C)[C@H](OC)[C@@H](OC)[C@H]5OC)C[C@@H]34)[C@@H]2CC(=O)O1.CC[C@H]1CCC[C@H](O[C@H]2CC[C@H](N(C)C)[C@@H](C)O2)[C@@H](C)C(=O)C2=C[C@H]3[C@@H]4C[C@H](O[C@@H]5O[C@@H](C)[C@H](OC)[C@@H](OC)[C@H]5OC)C[C@H]4C=C[C@H]3C2CC(=O)O1 | 0.992 |
| C[C@@H]1C[C@@H]([C@H](O)CC2CC(=O)NC(=O)C2)C(=O)[C@@H](C)C1 [Cycloheximide] | 0.998 |
| c1ccc2c(c1)cc1ccc3cccc4ccc2c1c34 [Benzo[a]pyrene] | 1 |
| N#Cc1sc2c(=O)c3ccccc3c(=O)c=2sc1C#N | 0.992 |

| SMILES | fold change of Cadaverine concentration |
| --- | --- |
| Cc1cccc2sc3nncn3c12 | 0.995 |
| CCC1(C)CC(=O)NC(=O)C1 [Bemegride] | 0.991 |
| CCOP(=S)(OCC)Oc1cc(C)nc(C(C)C)n1 | 1 |
| CN1CCN(C(=O)OC2c3nccnc3C(=O)N2c2ccc(Cl)cn2)CC1 (centres undefined) [Zopiclone] | 0.99 |
| CO[C@]12C[C@@H](COC(=O)c3cncc(Br)c3)CN(C)[C@@H]1Cc1cn(C)c3cccc2c13 [Nicergoline] | 1.02 |
| CCOP(=S)(OCC)Oc1nc(Cl)c(Cl)cc1Cl | 1.02 |
| C[N+](C)(C)CCCCCCCCCC[N+](C)(C)C [Decamethonium bromide] | 1.08 |
| C[C@]12COC(=O)C[C@@H]1CC[C@@H]1[C@@H]2CC[C@@]2(C)[C@H]1CC[C@]2(C)O [Oxandrolone] | 0.999 |
| OC(Cc1ccccc1Cl)(Cn1nc[nH]c1=S)C1(Cl)CC1 (centres undefined) | 0.974 |
| NCC1(CC(=O)O)CCCCC1 [Gabapentin] | 0.985 |
| CC(C)C[C@H]1C(=O)N2CCC[C@H]2[C@]2(O)O[C@](NC(=O)[C@@H]3C=C4c5cccc6[nH]c(Br)c(c56)C[C@H]4N(C)C3)(C(C)C)C(=O)N12 [Bromocryptine mesylate] | 1.01 |
| NCC(O)c1ccc(O)cc1 (centres undefined) [Octopamine hydrochloride] | 1 |
| NCC(CC(=O)O)c1ccc(Cl)cc1 (centres undefined) [Baclofen] | 1.03 |
| CC1(C)C(C=C(Cl)Cl)C1C(=O)OC(C#N)c1cccc(Oc2ccccc2)c1 (mixture of isomers) | 1.01 |
| C#CCN1C(=O)COc2cc(F)c(N3C(=O)C4=C(CCCC4)C3=O)cc21 | 0.988 |
| CN1COCN(Cc2cnc(Cl)s2)/C1=N\[N+](=O)[O-] | 0.993 |
| CCNC1(c2cccs2)CCCCC1=O (centres undefined) [Tiletamine hydrochloride] | 1.01 |
| Cc1cc(C(C#N)c2ccc(Cl)cc2)c(Cl)cc1NC(=O)c1cc(I)cc(I)c1O (centres undefined) | 1.01 |
